Screens as filed in PubChem BioAssay.
L major viab: reduces viability of Leishmania major promastigotes; resazurin fluorescence viability; hit rate 9% among 200,000; inhibition, % at 10 µM; in the data active = inhibition above about 50%;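 note: promastigotes grown with compound for 44 hours at 28 °C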
Autophagy HCS: modulators of autophagy | MEF GFP-LC3 puncta imaging; test concentration mostly 10 µM | calls only at 10 µM (by protocol) | hit rate 0.98% among 190,000 | AID 463193;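 active = percentage of spot-positive cells more than 3 SD above its plate mean, without a fluorescence outlier flag or 80% toxicity; inconclusive = no clear call, values can overlap the other calls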
HCT116 bCat-KO: beta-catenin-lacking colon tumor cell growth suppression. HCT116 beta-catenin knockout viability, CellTiter-Glo, 60 h; active compounds read low. viability, % at 10 µM. hit rate 1.5% among 140,000;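 active = viability at or under a set limit, the compound median less 4 SD, cut at about 6% in these data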
Insulin prom inh: TRM-6 insulin promoter activity inhibition | TRM-6 cells (human fetal islet line), insulin promoter-eGFP reporter, imaging; reporter expression induced with tamoxifen | hit rate 0.9% among 130,000 | inhibition, % at 2 µM;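 active = inhibition above the mean plus 3 SD, with well images judged a real hit on visual review, cut at about 60% in these data, passing the limit was not always enough; inconclusive = inhibition over the cutoff but images rejected on review; inactive = inhibition not above the cutoff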
Insulin prom up: MIN6 insulin promoter up-regulation. z-score at 5 µM. hit rate 0.3% among 190,000. MIN6 insulin promoter-GFP reporter, high-content imaging; active compounds read high;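 active = z-score above 3 at 5 µM with at least 500 cells counted in the well; inconclusive = wells under 500 cells, flagged as cytotoxic or low count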
PTEN del growth: suppresses growth of cells with PTEN deletion; viability, % at 10 µM; HCT116 PTEN-null viability, CellTiter-Glo, 60 h; active compounds read low; AID 827; hit rate 1.2% among 140,000;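 active = viability at or below a set limit, 4 SD under the median of all tested compounds, cut at about 3.7% in these data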;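 note: PTEN knockout HCT116 line with beta catenin targeted HCT116 as companion control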
Large screens that a line does not name were inactive; ! = not active in a repeat. Compounds with a hit are over-represented: about 9.6% of the library has one in this group of screens.

N#CC1=C(N)C2=CCCC[C@H]2[C@H](c2cccc(F)c2)C1(C#N)C#N	L major viab 81 (no result: Insulin prom inh)
O=C(Cc1ccc(-n2c(=O)c3ccccc3n(Cc3ccccc3F)c2=O)cc1)NCC1CCCO1 (stereo unspecified)	L major viab 99
COc1ccc(NC(=O)CO/N=C2/CCCc3nonc32)c(OC)c1	none (no result: HCT116 bCat-KO, PTEN del growth)
O=C1OC2CC3CC1CC(O)(C3)C2 (stereo unspecified)	Insulin prom inh 86 (no result: Insulin prom up)
O=C(c1cnn2c(C(F)(F)F)cc(-c3ccc4c(c3)OCO4)nc12)N1CCCC1	L major viab 77
Cc1ccc(S(=O)(=O)N2CCN(c3nc(C(C)C)c4c(c3C#N)CC(C)(C)OC4)CC2)cc1	none
CCOc1ccc2nc(NC(=S)NCc3ccccc3)sc2c1	none
CCc1ccc2c(c1)C(C)=CC(C)(C)N2	L major viab 66
O=C(/C=C/c1ccccc1)N1CCC(N2CCC(C(=O)N3CCOCC3)CC2)CC1	L major viab 51 (no result: HCT116 bCat-KO, Insulin prom inh, PTEN del growth)
COc1ccc2nc(Nc3nc(CSc4nnnn4-c4ccccc4)cc(=O)[nH]3)nc(C)c2c1	Autophagy HCS active, HCT116 bCat-KO 1.8, PTEN del growth 2.0
CCCNc1nc(Nc2ccc(C)cc2)nc(N2CCCC2)n1	L major viab 89 (no result: Insulin prom up)
Cc1cc(C)cc(N=C2SC(CC(=O)Nc3ccccc3)C(=O)N2CCN2CCOCC2)c1 (stereo unspecified)	Autophagy HCS active (no result: HCT116 bCat-KO, Insulin prom inh, PTEN del growth)
CCCOc1ccc(C(C)(O)CN2CCOCC2)cc1 (stereo unspecified)	none (no result: Insulin prom inh)
CCOc1ccc(CCNC(=O)COC(=O)c2ccco2)cc1OCC	L major viab 55.9
CCOc1ccc(C(=O)NCC(=O)OCc2c(C)noc2C)cc1	none
Cc1ccccc1OCCn1cnc2cc([N+](=O)[O-])ccc2c1=O	L major viab 73.0, Autophagy HCS inconclusive (no result: HCT116 bCat-KO, Insulin prom inh, PTEN del growth)
CCOC(=O)C1CCN(C(=O)c2cn(-c3ccccc3)nc2-c2cccnc2)CC1	none (no result: HCT116 bCat-KO, Insulin prom inh, PTEN del growth)
CNC(=S)NCCc1ccc(OC)cc1	none (no result: HCT116 bCat-KO, Insulin prom inh, PTEN del growth)
O=C(Nc1ccon1)c1cccc(S(=O)(=O)N2CCCCCC2)c1	none
CN1CC=C2C(C#N)=C(N)C(C#N)(C#N)C(CCc3ccccc3)C2C1 (stereo unspecified)	none
CC(C)n1c(NCCO)nc2ccccc21	none (no result: HCT116 bCat-KO, PTEN del growth)
COc1cc(CO)ccc1OCc1ccc(Cl)nc1	none (no result: L major viab, Autophagy HCS, HCT116 bCat-KO, Insulin prom inh, PTEN del growth)
Cc1cc(OCCCn2cnc3ccccc3c2=O)ccc1[N+](=O)[O-]	L major viab 58.8
COc1cc(/C=N/NC(=O)CN(CCc2ccccc2)S(=O)(=O)c2ccc(NC(C)=O)cc2)cc(OC)c1OC	L major viab 60
C[n+]1ccc(/C=C/c2ccc(Br)cc2)cc1	L major viab 86 (no result: Insulin prom up)
Cc1cc[n+](C2=C([O-])c3ccccc3C(=O)/C2=N\S(=O)(=O)c2cccs2)cc1C	HCT116 bCat-KO 1.6, PTEN del growth 1.8
Cc1cc(C)nc(Nc2n[nH]c(-c3ccccc3C)n2)n1	Autophagy HCS active (no result: HCT116 bCat-KO, Insulin prom inh, PTEN del growth)
Cc1ccccc1CN(CC(=O)Nc1cccc([N+](=O)[O-])c1)S(=O)(=O)c1ccc(Cl)cc1	L major viab 99.6
CN(C)c1ncc(/C=C2/C(=O)NC(=S)N(C3CCCCC3)C2=O)cn1	none (no result: HCT116 bCat-KO, Insulin prom inh, PTEN del growth)
CCOC(=O)C1CCN(C(=O)c2c(C)oc3c2C(=O)c2ccccc2C3=O)CC1	L major viab 99.8, HCT116 bCat-KO 1.1, PTEN del growth 0.7
O=C(NCc1ccco1)c1cc([N+](=O)[O-])ccc1Cl	none (no result: HCT116 bCat-KO, Insulin prom inh, PTEN del growth)
c1ccc2[nH]c(-c3ccncc3)nc2c1	none (no result: HCT116 bCat-KO, Insulin prom inh, PTEN del growth)
O=C(NCCN1CCOCC1)Nc1ccc(Cl)cc1	none
Cc1ccc(O)c(NC(=O)c2cccc(NC(=O)c3ccco3)c2)c1	L major viab 98
COCCn1nnnc1C(C(C)C)N(Cc1cccnc1)Cc1ccccc1Cl (stereo unspecified)	L major viab 65.6
CN(C)c1ccc(/C=C/c2ccc3c4ccccc4ccc3[n+]2-c2ccccc2)cc1	L major viab 100.5, Autophagy HCS active, Insulin prom up inconclusive (no result: HCT116 bCat-KO, Insulin prom inh, PTEN del growth)
C=C(C)COc1ccc(-c2[nH]ncc2-c2ccc(OC)c(OC)c2)c(O)c1	none (no result: Insulin prom inh)
NC(=O)C1CCN(CC(=O)Nc2ccccc2Sc2ccccc2)CC1	none
c1ccc(Nc2nc(N3CCOCC3)nc(N3CCOCC3)n2)cc1	none (no result: Insulin prom inh)
COc1ccc(N)cc1C#N	none (no result: Insulin prom inh)
CCOc1ccccc1NC(=O)C1CCN(S(=O)(=O)c2ccc(OC)c(OC)c2)CC1	none (no result: Insulin prom inh, Insulin prom up)
CCSc1nc(=S)n(Cc2ccccc2)c(C)c1C(C)=O	none
Cc1c(C=O)c2ccccn2c1C(=O)c1ccccc1	none
NC(=O)c1cc[n+](CC2=C(C(=O)O)N3C(=O)[C@@H](NC(=O)C(c4ccccc4)S(=O)(=O)[O-])[C@H]3SC2)cc1 (stereo partly specified)	none (no result: Insulin prom up)
